Test [1] in a line: Quantitative High-Throughput drug screen in 47 multiple myeloma cell lines against the NCATS MIPE library collection: MM1R_ATCC cell viability assay (AID 1918981). Note: nearly all actives have a fitted effect of over 35% in size. Put shortly:
(§1)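 500 cells/well per myeloma line exposed to pinned MIPE 4.0 compounds for 48 h at 37 °C, 5% CO2. Viability read as ATP by CellTiter-Glo luminescence, normalised to DMSO-only (100%) and media-only (0%) wells.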

Test [2] is described as follows: Quantitative High-Throughput drug screen in 47 multiple myeloma cell lines against the NCATS MIPE library collection: LP1_DSMZ cell viability assay (AID 1918982). Note: nearly all actives have a fitted effect of over 35% in size. The procedure, abridged: as §1
The nature of test [3]: Quantitative High-Throughput drug screen in 47 multiple myeloma cell lines against the NCATS MIPE library collection: KMS28PE_JCRB cell viability assay (AID 1918983). Note: nearly all actives have a fitted effect of over 35% in size. Put shortly: as §1
Test [4] can be described thus: Quantitative High-Throughput drug screen in 47 multiple myeloma cell lines against the NCATS MIPE library collection: L363_DSMZ cell viability assay (AID 1918984). Note: nearly all actives have a fitted effect of over 40% in size. Put shortly: as §1
Test [5] can be described thus: Quantitative High-Throughput drug screen in 47 multiple myeloma cell lines against the NCATS MIPE library collection: KMS34_JCRB cell viability assay (AID 1918985). Note: nearly all actives have a fitted effect of over 40% in size. The procedure, abridged: as §1
Test [6] is described as follows: Quantitative High-Throughput drug screen in 47 multiple myeloma cell lines against the NCATS MIPE library collection: OCIMY7_PLB cell viability assay (AID 1918987). Note: nearly all actives have a fitted effect of over 65% in size. The procedure, abridged: as §1
Test [7] is described as follows: Quantitative High-Throughput drug screen in 47 multiple myeloma cell lines against the NCATS MIPE library collection: OCIMY5_PLB cell viability assay (AID 1918988). Note: nearly all actives have a fitted effect of over 65% in size. Put shortly: as §1
Test [8] in a line: Quantitative High-Throughput drug screen in 47 multiple myeloma cell lines against the NCATS MIPE library collection: OPM1_PLB cell viability assay (AID 1918989). Note: nearly all actives have a fitted effect of over 40% in size. Put shortly: as §1
A short description of test [9]: Quantitative High-Throughput drug screen in 47 multiple myeloma cell lines against the NCATS MIPE library collection: SKMM1_PLB cell viability assay (AID 1919863). For viability: series mostly up to about 46 µM. Note: nearly all actives have a fitted effect of over 35% in size. The following applies: SKMM1 myeloma viability, CellTiter-Glo ATP, 48 h; viability: stronger effect = lower value. Put shortly:
as §1

Test [10] in a line: Quantitative High-Throughput drug screen in 47 multiple myeloma cell lines against the NCATS MIPE library collection: U266_ATCC cell viability assay (AID 1919864). Note: nearly all actives have a fitted effect of over 35% in size. The procedure, abridged:
as §1

SMILES strings stand for the structures. Inconclusive results are not listed. A number with no mark means an inactive call. Active and inactive are the calls of the source. Calls come from the whole dose curve; as a rule, active = well fitted cell-killing curve with a large enough effect; inconclusive = small, poorly fitted or top-dose-only effect, or effect the other way; inactive = no such curve, though single readings can be large or run the other way.
Potency is the fitted concentration of half-maximal effect.

As for `COc1cc2c(Oc3ccc(NC(=O)C4(C(=O)Nc5ccc(F)cc5)CC4)cc3F)ccnc2cc1OCCCN1CCOCC1`, the Potency in test [1] is 4180 nM (active); in test [2], 16600 nM (active); in test [3], 4180 nM (active); in [4], 2960 nM (active); in [5] it was 10500 nM (active); in test [6], 264 nM (active). The Potency in test [7] was 5900 nM (active); in [8] it was 4180 nM (active); in test [9], 20900 nM (active); in [10], 20900 nM (active).

Consider `C[C@@H](Oc1cc(-c2cnn(C3CCNCC3)c2)cnc1N)c1c(Cl)ccc(F)c1Cl`, for which the Potency in [1] was 14800 nM (active); in [2] it was 14800 nM (active); in [3], 11800 nM (active); in test [4], 4690 nM (active); in test [5], 11800 nM (active); in [6] it was 3320 nM (active). For the same compound, the Potency in [7] was 5260 nM (active); in [8], 5900 nM (active); in test [9], 7430 nM (active); in test [10], 14800 nM (active).

Take `Cc1ccc(C(=O)Nc2cccc(C(F)(F)F)c2)cc1-c1ccc2nc(NCCN3CCOCC3)ncc2c1`: the Potency in test [1] was 14800 nM (active); in test [2] it was 18700 nM (active); in test [3], 14800 nM (active); in test [4], 1050 nM (active); in test [5], 9350 nM (active); in [6] it was 935 nM (active). The Potency in test [7] is 14800 nM (active); in [8], 7430 nM (active); in test [9], 16600 nM (active).

As usually defined, the viability is a read-out of living cells in per cent, often relative to untreated cells. On to `CCCNC(=O)Nc1ccc(Oc2ncnc3cc(OC)c(OC)cc23)cc1Cl`, for which the Potency entry in test [1], in test [2], in [3], in test [4] and in test [5] was “inactive” in each case. In [9], the viability is 116%.

`Cc1ccc(C(N)=O)cc1Nc1nccc(-c2cn(C(C)C)c3cnccc23)n1`: the Potency in [1] is 8330 nM (active); in test [2] it was 8330 nM (active); in test [3] it was 13200 nM (active); in [4], 2640 nM (active); in test [5] it was 6620 nM (active); in [6], 935 nM (active). The figures for the Potency in [8] and in [9] were 7430 nM (active) and 16600 nM (active), respectively.

Regarding `COc1ccc(-c2cc3c(C)nc(N)nc3n(C3CCC(OCCO)CC3)c2=O)cn1` (centres undefined), the Potency is 14.8 nM (active) in test [1]; 14.8 nM (active) in test [2]; 33.2 nM (active) in [3]; 10.5 nM (active) in test [4]; 74.3 nM (active) in [5]; 118 nM (active) in test [6]. Moreover, the Potency in test [7] is 83.3 nM (active); in test [8], 46.9 nM (active); in [9], 13.2 nM (active); in [10], 264 nM (active).

`Cc1[nH]nc2ccc(-c3cncc(OC[C@@H](N)Cc4ccccc4)c3)cc12`: the Potency in test [1] is 1320 nM (active); in test [2] it was 4180 nM (active); in test [3], 4180 nM (active); in [4], 935 nM (active); in test [5], 4690 nM (active); in test [6], 33.2 nM (active). In addition, the Potency in test [7] is 3320 nM (active); in test [8] it was 2350 nM (active); in test [9] it was 8330 nM (active); in [10] it was 59 nM (active).

As to `OCCCNc1cc(-c2ccnc(Nc3cccc(Cl)c3)n2)ccn1`, the Potency in test [1] is 93.5 nM (active); in test [2] it was 105 nM (active); in test [3], 148 nM (active); in [4], 33.2 nM (active); in test [5] it was 132 nM (active); in test [6] it was 46.9 nM (active). Besides, the Potency in test [7] was 105 nM (active); in test [8], 46.9 nM (active); in test [9], 148 nM (active); in test [10] it was 148 nM (active).

Turning to `CC(C)c1ccc(Cn2ccc3c4c(N)nc(NC5CC5)nc4ccc32)cc1`, the Potency in test [1] was 9350 nM (active); in test [2], 4690 nM (active); in test [3] it was 9350 nM (active); in test [4] it was 469 nM (active); in [5], 3320 nM (active); in test [6] it was 1660 nM (active). In addition, the Potency in test [7] is 2350 nM (active); in [8], 1870 nM (active); in test [9] it was 11800 nM (active); in [10], 13200 nM (active).

Turning to `CC=C1NC(=O)[C@H]2CSSCCC=C[C@H](CC(=O)N[C@H](C(C)C)C(=O)N2)OC(=O)[C@H](C(C)C)NC1=O`, the Potency in test [1] was 16.6 nM (active); in [2], 11.8 nM (active); in test [3] it was 20.9 nM (active); in test [4], 6.6 nM (active); in test [5], 26.4 nM (active); in test [6], 59 nM (active). Moreover, the Potency in test [7] is 6.6 nM (active); in [9] it was 41.8 nM (active); in test [10], 37.2 nM (active).

`CC(C)Nc1cc(C(F)(F)F)cc2nc(NC(=O)c3cccnc3)nn12`: the Potency result in test [1], in [2], in test [3], in [4], in test [5] and in test [8] was “inactive” each time. In addition, the figures for the Potency in test [7] and in test [10] were 8330 nM (active) and 7430 nM (active), respectively.

Consider `CC[C@@]1(O)C(=O)OCc2c1cc1n(c2=O)Cc2cc3cc(O)ccc3nc2-1`, for which the Potency in test [1] was 66.2 nM (active); in test [2], 2640 nM (active); in [3], 469 nM (active); in [4], 935 nM (active); in [5] it was 1180 nM (active); in test [6], 10.5 nM (active). The figures for the Potency in [8], in [9] and in test [10] were 2960 nM (active), 1320 nM (active) and 2960 nM (active), respectively.

`CCC[C@H](NC(=O)C(C#N)=Cc1cccc(Br)n1)c1ccccc1`: the Potency is 1660 nM (active) in test [1]; 5260 nM (active) in [2]; 2960 nM (active) in test [3]; 7430 nM (active) in [4]; 4690 nM (active) in test [5]; 526 nM (active) in test [6]. Besides, the Potency was 2090 nM (active) in test [7], 935 nM (active) in test [8], 2960 nM (active) in test [9] and 5900 nM (active) in [10].
